Drawing on the OligoGym collection, this text covers sensor-assay potency score (higher = more potent) for 38 sequences.
Also: reference of the scale not given here.

In one test the target is KIAA1217. Kind of test: pooled miR-30 sensor sort-seq; sequence = guide strand. The conditions noted are these: shRNA.
For the sequence TTTTTGTCTCTCTTGCTCCACT, the sensor-assay potency score (higher = more potent) was -0.52.
Same read-out and setting: the figure for TGAACTTCCATTCTGTGCCTTG is 0.302; for TACACTTTGAGGAGTGATCTGT it is 0.221.

The next test concerns the target KIAA1279. The test is described as above. The following applies: shRNA.
In the case of TTGAGCTAGGTAATATAGGTTA, the sensor-assay potency score (higher = more potent) was -0.261.
Consider TTTTTGATCTCTCTTGTTCAGT, for which the sensor-assay potency score (higher = more potent) was -0.606.
With TTCTTTGATGATAAAGCTCTGG, the sensor-assay potency score (higher = more potent) is -0.681.
On the same count and under the same terms, the figure for TAGCTTATTGATGTAAAACTGT is -0.47; for TAGGTTATGAGTATAAACCTTT it is -0.128.
On the same count and under the same terms, next, TTCAATATTGCACATTTCCTTT: -0.873.
The same measure, in the same setting: next, TATACTGATTATATAGTGCTTC: 0.382.
In turn, TAAAGCTCTAAGTTCAGACTGT registered a sensor-assay potency score (higher = more potent) of 0.562.
Still for that read-out and setting: the figure for TAGCTCAACTTCTATTTCCTGG is 0.213; for TAGTACTTCAGTGCTGACTTAT it is -0.671.
Same read-out and setting: the figure for TTAATAGGAAACAAGCATCTAA is 0.679.

Another test concerns the target KIAA2018. The description is as above. The conditions noted are these: shRNA.
The sequence TTTGTGTTGAGTTAGACGCTGA showed a sensor-assay potency score (higher = more potent) of 0.486.
Same read-out and setting: next, TTGTTGTAGATGACAAACCAGG: -1.34; TATCTGATGAATCTTGCTCAAC: -1.15; TTTCTGCATCTGAACTTCCTGT: -0.663.
The same measure, in the same setting: next, TTTCTGTACAGAAACATTGGGG: -0.202; TCTGCTTCCAACATCCTGCTGT: 0.86.
Same read-out and setting: the figure for TAGATTATAAGTACTAGCTAGT is 0.0786; for TTGCTGGTCACATCTTCTCTTG it is -1.17; for TTGAGCTGGAACATGCTGCTGC it is 0.733.
For the sequence TAAACTTCCACTGTTTACCTTC, the sensor-assay potency score (higher = more potent) worked out at 0.292.
On the same count and under the same terms, the figure for TTGACTAATTCGAAAAGCCTGG is -0.327; for TAGATTTCGATACAGACTCAGG it is -1.04.

For another test, the target named is KIF21A. Described as above. The following applies: shRNA.
The sequence TTGCTGACTAGCTCTGTCCTGA registered a sensor-assay potency score (higher = more potent) of 0.278.
Still for that read-out and setting: next, TTTCATTTCCATCACATCCTGC: 0.0152; TTGAGCTGCTTGAAGTCTCTGC: 0.624.
Still for that read-out and setting: next, TAGTAGTCTTGTTAGCTTGGAA: -0.0525; TTCTAGTTCATCAATCAGCTTT: -0.0186.
Take TTTTATATAACTATGAATCATA: the sensor-assay potency score (higher = more potent) was -0.753.
On the same count and under the same terms, the figure for TTGATTTGCTGACTAGCTCTGT is 0.32.
Regarding TTGTTTGAGTCGACCTTCCAGT, the sensor-assay potency score (higher = more potent) was -0.666.
Still for that read-out and setting: the figure for TATACATTGAATGTAGATCTGC is -0.0184; for TTGCAGAACAAGCATCTCCAAG it is -1.19.
On the same count and under the same terms, next, TTGAATGTAGATCTGCTCTTGC: 0.95; TTCAACTGAGCAATCTCTCTGT: 0.68.
